We go through ten compounds from PubChem BioAssay (NCATS).

Assay [1] in a line: qHTS profiling of the MIPE4 collection as inhibitors of Plasmodium falciparum (DD2) proliferation (Rep 2) (AID 743346; call rule not given here). Particulars: P. falciparum Dd2 in erythrocytes, SYBR Green DNA, 72 h; at 28.5 µM unless noted. An outline of the steps: (§1)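 Parasite DNA was quantified by SYBR Green I fluorescence (ex 485, em 535 nm) after overnight lysis in saponin/Triton buffer at room temperature. Cultures at 0.3% parasitemia and 2.5% hematocrit were first exposed to compound for 72 h at 37 C; signals were normalised to artemisinin (0.29 uM) and vehicle wells.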
(In qHTS, concentration-response curves come from the screen itself.)

A short description of assay [2]: qHTS profiling of the MIPE4 collection as inhibitors of Plasmodium falciparum (HB3) proliferation (AID 743347; call rule not given here;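 further: plate controls were DMSO vehicle wells for no effect and artemisinin wells for full effect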). The following applies: P. falciparum HB3 in erythrocytes, SYBR Green DNA, 72 h; at 28.5 µM unless noted. A digest of the protocol: as §1
A short description of assay [3]: High-throughput drug toxicity screening in the BPDCN cell line Cal-1 (AID 1224825; call rule not given here). Particulars: Cal-1 BPDCN cell viability, qHTS; at 45.8 µM (top of the series) unless noted. An outline of the steps: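 Percent activity derived from CellTiter-Glo luminescence, scaling DMSO to 100% and 9.2 uM final bortezomib to 0%. BPDCN Cal-1 cells (500/well, RPMI plus 10% FBS) incubated with compounds 48 hours at 37C before reading.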

Assay [4] in a line: qHTS assay for measurement of the activity of small molecule inhibitors on Zika virus induced Caspase-3 activity in human iPSC derived neural progenitor cells (hNPCs) (AID 1224857). Further: % of control where 0% means no effect; nearly all actives have a fitted effect of over 65% in size. An outline of the steps: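 Percent inhibition of virus-induced caspase-3/7 luminescence (Caspase-Glo), scaled between uninfected cells and Zika-infected cells. hNPCs received compound 1 hr before ZIKV at 2 FFU/cell, with 6 hours infection at 37 C.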

Assay [5] in a line: qHTS assay for measurement of the activity of small molecule inhibitors on Zika virus induced Caspase-3 activity in human astrocytoma cells (AID 1224859).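 Further: plate controls were ZIKV-infected untreated cells for no effect and uninfected cells for full effect.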 A digest of the protocol:
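Luminescent caspase-3/7 read-out (30 min reagent, room temperature) in human SNB-19 cells infected 6 h with ZIKV (2 FFU/cell) after 1 h compound pre-incubation; Data were normalised to uninfected and infected wells.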

Assay [6] can be described thus: qHTS Screen of the MIPE 4.0 Collection Against Ewings Sarcoma (TC71) (AID 1259253). Further: nearly all actives have a fitted effect of over 40% in size. Further: potency means the concentration at half of the fitted maximal effect. An outline of the steps: (§2)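 Cells plated in serum-containing RPMI (5% FBS) and treated with compound dilutions for 48 h. Readout luminescent viability; normalization relied on vehicle (no inhibition) and media-only columns (full inhibition).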
A short description of assay [7]: qHTS Screen of the MIPE 4.0 Collection Against Ewings Sarcoma (EW8) (AID 1259255). Further: nearly all actives have a fitted effect of over 35% in size. Further: potency means the concentration at half of the fitted maximal effect.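 On viability: 100% = DMSO-treated cells and 0% = medium-only wells without cells.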 A digest of the protocol:
as §2

Assay [8] in a line: qHTS Screen of the MIPE 4.0 Collection Against Ewings Sarcoma (TC32) (AID 1259256). Further: nearly all actives have a fitted effect of over 45% in size. Further: potency means the concentration at half of the fitted maximal effect. A digest of the protocol: as §2
Assay [9] is described as follows: qHTS assay to identify small molecule inhibitors of chordoma cells - UCH-1 (AID 1259355). Further: on the % scale 0 is the no-effect control and ±100 the full control effect; nearly all actives have a fitted effect of over 55% in size. A digest of the protocol:
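800 cells/well, overnight attach; compounds pinned at 15 concs, then auranofin/camptothecin/doxorubicin/rubitecan/topotecan combo added; 48hr 37 C, 5% CO2; CellTiter-Glo, 30min RT, luminescence.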

Assay [10] in a line: qHTS assay to identify small molecule inhibitors of chordoma cells - UCH-2 (AID 1259356). Further: on the % scale 0 is the no-effect control and ±100 the full control effect.
Assay [11] can be described thus: P-glycoprotein substrates identified in KB-3-1 adenocarcinoma cell line, qHTS therapeutic library screen (AID 1346986). Further: nearly all actives have a fitted effect of over 60% in size. The following applies: KB-3-1 parental cells viability, CellTiter-Glo, 72 h; at 44.5 µM (top of the series). A digest of the protocol:
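Dose-response cytotoxicity, KB-3-1 vs P-gp-high KB-8-5-11, no colchicine in assay medium. Read: CellTiter-Glo at 72 h.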

Assay [12] can be described thus: P-glycoprotein substrates identified in KB-8-5-11 adenocarcinoma cell line, qHTS therapeutic library screen (AID 1346987). Further: nearly all actives have a fitted effect of over 65% in size. Further: potency means the concentration at half of the fitted maximal effect. A digest of the protocol:
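In this qHTS, P-gp-rich KB-8-5-11 cells received library compounds across a concentration range. Viability was quantified by luminescence after 72 h at 37 degree C.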

A short description of assay [13]: qHTS Screen of the MIPE 4.0 Collection Against Ewings Sarcoma (RDES) (AID 1259252). Further: nearly all actives have a fitted effect of over 35% in size. Further: potency means the concentration at half of the fitted maximal effect. An outline of the steps:
as §2

Assay [14] can be described thus: Identifying Small Molecule Inhibitors of Pancreatic Cancer Stem Cells (A2780, Spheroid) (AID 1259357).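 Further: spheroids pre-formed over 14 days in stem cell medium on hydrogel; potency means the concentration at half of the fitted maximal effect; compound exposure lasted 48 h before the ATP luminescence read.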 The following applies: Potency: A2780 spheroid viability. A digest of the protocol: (§3)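 Luminescent ATP readout (CellTiter-Glo) quantifies surviving cells after a 48 h drug incubation. Normalization uses DMSO wells as no inhibition and media-only wells as full inhibition; bortezomib served as positive control.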

The nature of assay [15]: Identifying Small Molecule Inhibitors of Pancreatic Cancer Stem Cells (SN12C, Adherent) (AID 1259358).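 Further: potency means the concentration at half of the fitted maximal effect; cell survival measured after 48 h of compound exposure.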 A digest of the protocol: (§4)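 Pre-formed 14-day tumor spheroids or adherent cells dosed and incubated 48 h, 37C, 5% CO2. Viability assessed by CellTiter-Glo.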
Assay [16] can be described thus: Identifying Small Molecule Inhibitors of Pancreatic Cancer Stem Cells (SN12C, Spheroid) (AID 1259360). Further: potency means the concentration at half of the fitted maximal effect. The following applies: Potency: SN12C spheroid viability. A digest of the protocol: as §3
A short description of assay [17]: Identifying Small Molecule Inhibitors of Pancreatic Cancer Stem Cells (A278, Adherent) (AID 1259361).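 Further: viability read after 48 h compound exposure; nearly all actives have a fitted effect of over 35% in size.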 An outline of the steps:
as §4

“And” between values parts separate entries of the source, which are not always exact repeats. Identical values can stand only once. Inconclusive results are not listed. The source made the active and inactive calls. Unless noted, the call rests on the fitted dose curve; in most records, active means well fitted curve in the direction sought with a large enough effect; inconclusive means small, poorly fitted or top-dose-only effect, or another doubt; inactive means no such curve, though single readings can be large; an effect the other way counts as inactive or inconclusive.

`CC1=NN(c2ccccc2)C(=O)C1`: the parasite growth, % of control (lower = inhibition) in assay [1] worked out at 86.2%. The same compound gave a growth, % of control in assay [2] of 103%. Moreover, in [3], the viability (% of control) was found to be 99.8%. For the same compound, the Potency result in [4], in [5], in assay [6], in assay [7], in assay [8] and in assay [9] was “inactive” in each case. Also, the Potency entry in assay [10] and in assay [12] was “inactive” in each case. The result in assay [11] was inactive.

For `CN1CCN(c2c(F)cc3c(=O)c(C(=O)O)cn(CCF)c3c2F)CC1`, in assay [1], the parasite growth, % of control (lower = inhibition) was 106%. Besides, the growth, % of control in [2] came out at 99%. In addition, the viability (% of control) in assay [3] was 98.4%. Besides, the Potency entry in assay [5], in assay [6], in assay [7], in assay [8], in [9] and in assay [10] was “inactive” in each case. The Potency result in [12] is “inactive”.

As to `CNC(=O)c1cc(Oc2ccc(NC(=O)Nc3ccc(Cl)c(C(F)(F)F)c3)cc2)ccn1`, the parasite growth, % of control (lower = inhibition) in assay [1] was 33%. In [2], the growth, % of control stood at 12.2%. For the same compound, the viability (% of control) in assay [3] was 9.69%. The Potency entry in [4] and in assay [5] was “inactive” in each case. The Potency in assay [13] is 1.18 µM (active); in [6], 2.35 µM (active); in [7], 18.7 µM (active); in assay [14] it was 20.9 µM (active); in assay [15], 20.9 µM (active); in [16], 18.7 µM (active). Besides, in [12], the Potency is 11.8 µM (active) and 8.2 µM (active) and 6.51 µM (active). For the same compound, the IC50 (viability decrease) in assay [17] was 18.7 µM (active).

Consider `CC(C)NCC(O)c1ccc(NS(C)(=O)=O)cc1` (centres undefined), for which the parasite growth, % of control (lower = inhibition) in assay [1] came out at 30.5%. The growth, % of control in assay [2] stood at 52.5%. The viability (% of control) in [3] came out at 120%. Also, the Potency entry in [4], in assay [5], in [10] and in assay [12] was “inactive” each time. For the same compound, the Potency in assay [6] and in [7] was 16.6 µM (active) throughout.

On to `Cc1oc(=O)oc1CN1CCN(c2cc3c(cc2F)c(=O)c(C(=O)O)c2n3C(C)S2)CC1` (centres undefined), for which the parasite growth, % of control (lower = inhibition) in [1] turned out to be 9.67%. Also, in assay [2], the growth, % of control was found to be 24.3%. Besides, the viability (% of control) in assay [3] came to 103%. In addition, the Potency result in assay [4], in assay [5], in assay [6], in [7], in assay [10] and in [12] was “inactive” throughout. Also, the result in [11] was inactive.

Turning to `NC(N)=NC(N)=NCCc1ccccc1`, the parasite growth, % of control (lower = inhibition) in [1] was 47%. In [2], this compound gave a growth, % of control of 50.7%. In addition, the viability (% of control) in assay [3] worked out at 75.1%. In addition, the Potency result in assay [4], in assay [5], in assay [9], in [10] and in [12] was “inactive” throughout. The Potency was 11.8 µM (active) in assay [13], 18.7 µM (active) in assay [6] and 16.6 µM (active) in assay [7].

Turning to `CCCc1nc(C)c2c(=O)[nH]c(-c3cc(S(=O)(=O)N4CCN(CC)CC4)ccc3OCC)nn12`, the parasite growth, % of control (lower = inhibition) in assay [1] came to 33.2%. This compound gave a growth, % of control in assay [2] of 9.8%. In assay [3], the viability (% of control) worked out at 4.45%. For the same compound, the Potency result in [4], in assay [5], in assay [9] and in assay [10] was “inactive” in each case. Moreover, the Potency is 8.33 µM (active) in assay [6], 3.72 µM (active) in assay [7] and 9.35 µM (active) in assay [8].

For `CC(C)C1CCC(C(=O)N[C@H](Cc2ccccc2)C(=O)O)CC1` (some centres undefined), in assay [1], the parasite growth, % of control (lower = inhibition) is 109%. For the same compound, the growth, % of control in assay [2] was found to be 85.4%. The viability (% of control) in [3] was found to be 99.1%. The Potency result in assay [5], in assay [13], in [6], in assay [7], in [8] and in assay [9] was “inactive” each time. For the same compound, the Potency entry in [10] and in assay [12] was “inactive” each time.

As for `CC(N)C12CC3CC(CC(C3)C1)C2` (centres undefined), in assay [1], the parasite growth, % of control (lower = inhibition) worked out at 32.1%. The compound further registered a growth, % of control in [2] of 96.9%. The viability (% of control) in [3] was determined as 105%. Moreover, the Potency entry in [5], in assay [13], in assay [6], in assay [7], in assay [10] and in [12] was “inactive” in each case.

On to `CC(C)(C)NC(=O)[C@H]1CC[C@H]2[C@@H]3CC[C@H]4NC(=O)C=C[C@]4(C)[C@H]3CC[C@]12C`, for which, in [1], the parasite growth, % of control (lower = inhibition) was 53%. In [2], the growth, % of control came out at 72.9%. Also, the viability (% of control) in assay [3] amounted to 4.87%. Further, the Potency entry in [4], in assay [5], in assay [10] and in [12] was “inactive” each time. The Potency in [6] was 1.32 µM (active); in assay [7], 5.9 µM (active).
